Measurements from PubChem BioAssay (EPA / NIEHS).
Records with an inconclusive call do not appear. Calls of active or inactive are those of the source. Rule for the calls: active = hit-call score of the fitted dose curve at least 0.9, where 1 is the maximum; inactive = score below 0.9.

Read-out: ABC Transporter (ABCB11), ABCB11 (gene 8647)
Experiment: CLD_ABCB11_24hr: CellzDirect (CLD) Gene Expression Assay for ABC Transporter (ABCB11) at 24 hours (AID 2283674)
Description: CLD_24hr is a cell-based, multiplexed-readout assay that uses hepatocyte, a human liver primary cell, with measurements taken at 24 hours after chemical dosing in a 96-well plate.CLD_ABCB11_24hr is one of 16 assay component(s) measured or calculated from the CLD_24hr assay. It is designed to make measurements of mRNA induction, a form of inducible reporter, as detected with chemiluminescence signals by Quantitative Nuclease Protection Assay (qNPA) technology.Data from the assay component CLD_ABCB11_24hr was analyzed at the endpoint, CLD_ABCB11_24hr, in the positive analysis fitting direction relative to DMSO as the negative control and baseline of activity. Using a type of inducible reporter, gain-of-signal activity can be used to understand changes in the reporter gene as they relate to the gene ABCB11. Furthermore, this assay endpoint can be referred to as a primary readout. To generalize the intended target to other relatable targets, this assay endpoint is annotated to the transporter intended target family, where subfamily is ABC transporter.
Human hepatocyte cultures were treated daily for two consecutive days with fresh dosing solutions containing appropriate concentrations of the 320 ToxCast chemicals (chemical identities were blinded to CellzDirect and other ToxCast collaborators), vehicle control (0.2% DMSO), and positive control inducers as summarized in Table 1. Due to the large number of treatment groups and chemicals examined, the ToxCast chemicals were divided into two groups (spanning two independent cultures of hepatocytes from separate donor preparations (Hu778: ToxCast plates 1 and 2; Hu776: ToxCast plates 3 and 4). Each preparation of human hepatocyte cultures was treated with respective vehicle control, medium only control, set of six positive controls/reference chemicals for the five hepatic receptor pathways, and a subset of eight of the ToxCast chemicals (indoxacarb, pyrithiobac-sodium, norflurazon, cyhalofop-butyl, methomyl, thiram, acetochlor, and propiconazole). These replicate data, coupled with internal replicates designed within the blinded ToxCast chemical library, provided additional data to evaluate interindividual differences between hepatocyte preparations and their potential impact on chemical profiles.Cell morphology and integrity were evaluated using phase-contrast microscopy as an indicator of hepatocyte cell health (Tyson & Green, 1987). Cultures for each treatment group (i.e., media, vehicle [0.2% DMSO], positive control inducers [multiple concentrations], and the ToxCast chemicals [multiple concentrations]) were observed and cell morphology was assessed relative to vehicle control cultures at each harvest time point (0, 6, 24, or 48 h). […] Images were evaluated at the conclusion of the study to assess changes in cell integrity and account for the effects of chemical exposure on uncharacteristic changes in concentration-dependent gene expression profiles. The results from these determinations of apparent cytotoxicity were annotated (yes/no) alongside the corresponding qNPA data for reference.At the conclusion of each treatment period, hepatocyte cultures (96-well) were washed with 1 volume of HBSS, lysed by addition of 25 ul ArrayPlate lysis buffer (HTG, Tucson, AZ), and 70 ul/well of Denaturation Oil, denatured by incubation at 95C for 10 min, and frozen at approximately -70C until analysis by nuclease protection assay (qNPA) (Roberts et al., 2007). For qNPA analysis, cell lysates were thawed at 50C for approximately 30 min, qNPA probes were added, and samples were incubated at 95C for 10 min to begin the detection process by denaturing the target RNA, dissociating the duplexes and secondary structure hybridization. At the conclusion of the hybridization period, S1 nuclease reagent was added to each sample to digest all nonprotected nucleotides at 50C for 60-90 min. […]

Structure (SMILES)	outcome
O=P(O)(O)CCCl	inactive
Clc1nc(Cl)nc(Nc2ccccc2Cl)n1	inactive
O=c1n(Cl)c(=O)n(Cl)c(=O)n1Cl	inactive
COCC(=O)N(c1c(C)cccc1C)C(C)C(=O)OC (centres undefined)	inactive
COc1cc(OC)nc(NC(=O)NS(=O)(=O)c2ncccc2OCC(F)(F)F)n1	inactive
COP(=O)(OC)O/C(C)=C/C(=O)N(C)C	inactive
C=C(C)CN(CC)c1c([N+](=O)[O-])cc(C(F)(F)F)cc1[N+](=O)[O-]	inactive
CCOc1nc(F)cc2nc(S(=O)(=O)Nc3c(Cl)cccc3Cl)nn12	inactive
CCNC(=O)NC(=O)C(C#N)=NOC	inactive
CC(C)NC(=O)N1CC(=O)N(c2cc(Cl)cc(Cl)c2)C1=O	inactive
COP(=S)(OC)SCn1nnc2ccccc2c1=O	inactive
COCc1cnc(C2=NC(C)(C(C)C)C(=O)N2)c(C(=O)O)c1 (centres undefined)	inactive
OC(c1ccc(Cl)cc1)(c1ccc(Cl)cc1)C(Cl)(Cl)Cl	inactive
CS(=O)(=O)c1ccc(C(=O)C2C(=O)CCCC2=O)c([N+](=O)[O-])c1	inactive
CC(C)N1C(=O)c2ccccc2NS1(=O)=O	inactive
Cc1cnc(C2=NC(C)(C(C)C)C(=O)N2)c(C(=O)O)c1 (centres undefined)	inactive
COC(=O)c1c(C(F)F)nc(C(F)(F)F)c(C2=NCCS2)c1CC(C)C	inactive
CCCCOCN(C(=O)CCl)c1c(CC)cccc1CC	inactive
CCOP(=O)(OCC)Oc1nc(Cl)c(Cl)cc1Cl	inactive
CC(C)C1(C)N=C(c2ncccc2C(=O)O)NC1=O (centres undefined)	inactive
Cc1nc(N(C)C)nc(OC(=O)N(C)C)c1C	inactive
COCC(C)N(C(=O)CCl)c1c(C)csc1C (centres undefined)	inactive
COC(=O)NS(=O)(=O)c1ccc(N)cc1	inactive
CC(C)N1C(=O)N(c2ccccc2)CSC1=NC(C)(C)C	inactive
